# HEK cytotox: cytotoxic compounds in HEK 293 cells; HEK 293 viability, ATP luminescence (CellTiter-Glo), 48-72 h; Potency, µM (series often up to 115 µM), actives largely listed as inhibitors; 94,000 tested, 6.6% active; further: nearly all actives have a fitted effect of over 60% in size
#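 Read-out: CellTiter-Glo ATP luminescence. Cells: HEK 293, 250 cells/well. Exposure: 48 or 72 hr, 37 degree Celsius.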
# 3T3 cytotox: NIH 3T3 cell cytotoxicity; NIH 3T3 viability, CellTiter-Glo ATP luminescence, 48-72 h; Potency, µM (highest dose often 96.7 µM), usual class: inhibitors; 94,000 tested, 4.3% active; AID 1345082; further: nearly all actives have a fitted effect of over 55% in size
#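 ATP-dependent luminescence (CellTiter-Glo) served as the viability signal for NIH 3T3 cells treated with compound for 48 or 72 hr at 37 °C.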
# NPR1 antag: antagonists of human natriuretic peptide receptor Npr1; P16066; HEK293 hNpr1 GloSensor cGMP, ANP-stimulated luminescence; 76,000 tested, 1.6% active; AID 1347048; Potency, µM (titrated, usually from 46.3 µM), usual class: inhibitors; calls by dose curve; further: nearly all actives have a fitted effect of over 60% in size
# Target sequence (P16066 whole entry, looked up): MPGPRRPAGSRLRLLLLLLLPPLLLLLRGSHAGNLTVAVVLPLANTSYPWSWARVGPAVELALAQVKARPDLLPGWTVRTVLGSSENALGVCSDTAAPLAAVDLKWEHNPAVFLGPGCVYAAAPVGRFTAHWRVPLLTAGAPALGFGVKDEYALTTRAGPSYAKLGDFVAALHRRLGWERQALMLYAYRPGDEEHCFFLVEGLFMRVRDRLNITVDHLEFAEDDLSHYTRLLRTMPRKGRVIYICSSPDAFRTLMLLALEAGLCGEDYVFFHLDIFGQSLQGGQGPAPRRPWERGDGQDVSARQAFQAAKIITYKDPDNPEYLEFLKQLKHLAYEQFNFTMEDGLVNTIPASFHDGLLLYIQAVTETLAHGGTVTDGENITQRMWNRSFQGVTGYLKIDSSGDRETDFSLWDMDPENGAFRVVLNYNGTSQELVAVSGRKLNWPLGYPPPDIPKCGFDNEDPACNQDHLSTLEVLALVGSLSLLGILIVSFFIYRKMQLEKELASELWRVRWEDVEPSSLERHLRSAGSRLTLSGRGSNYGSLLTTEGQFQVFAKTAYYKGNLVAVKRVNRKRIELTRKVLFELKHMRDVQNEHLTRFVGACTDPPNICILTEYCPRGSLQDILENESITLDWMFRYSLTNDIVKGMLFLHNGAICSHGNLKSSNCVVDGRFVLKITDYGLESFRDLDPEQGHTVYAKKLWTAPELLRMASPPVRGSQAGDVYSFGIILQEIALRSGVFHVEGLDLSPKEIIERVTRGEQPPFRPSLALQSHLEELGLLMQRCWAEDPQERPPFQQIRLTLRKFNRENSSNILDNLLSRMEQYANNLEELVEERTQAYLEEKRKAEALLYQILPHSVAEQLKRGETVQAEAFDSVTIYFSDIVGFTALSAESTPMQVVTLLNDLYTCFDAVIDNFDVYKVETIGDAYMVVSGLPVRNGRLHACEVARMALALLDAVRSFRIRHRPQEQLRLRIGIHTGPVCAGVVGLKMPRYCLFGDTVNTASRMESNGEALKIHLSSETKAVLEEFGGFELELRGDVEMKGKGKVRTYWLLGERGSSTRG
#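 HEK293 cells stably expressing human Npr1 and cGMP GloSensor pGS-40F, loaded 2 h with 2% GloSensor reagent, given compound 30 min at room temperature. Luminescence read before and 20 min after 0.1 nM hNppA.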
# FLuc inh: blocks purified firefly luciferase enzyme activity | P08659 | purified P. pyralis luciferase, luminescence, biochemical | Potency, µM (highest dose often 115 µM), most hits filed as inhibitors | 76,000 tested, 2.5% active | AID 1347043; further: nearly all actives have a fitted effect of over 65% in size
#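 Cell-free enzyme assay, 10nM P. pyralis luciferase, luciferin and ATP each at 10uM. Inhibition profiled over a 6-point titration, read as luminescence.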
# GPT2 inhibitor: blocks human glutamate pyruvate transaminase 2 | Q8TD30 | Recombinant GPT2, coupled pyruvate oxidase/HRP Amplex Red fluorescence | Potency, µM (top dose mostly 57.7 µM), most hits filed as inhibitors | AID 1671188 | 100,000 tested, 0.25% active; further: nearly all actives have a fitted effect of over 60% in size
#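 GPT2 10ng/uL, a-KG 250uM, L-Ala 2mM, HEPES pH7.5 + 0.0001% Tween; 30 min RT. Then Amplex mix (PO/HRP/ThPP), 30 min RT dark, fluorescence. AOA 50uM used as positive control.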
# A number is an active result; n = inactive; u = inconclusive; x = not tested or not shown. A selection: hits, their analogues and other compounds. The true share with any hit is near 10%. Unless noted, the call rests on the fitted dose curve; in most records, active means well fitted curve in the direction sought with a large enough effect; inconclusive means small, poorly fitted or top-dose-only effect, or another doubt; inactive means no such curve, though single readings can be large; an effect the other way counts as inactive or inconclusive.
SMILES,HEK cytotox,3T3 cytotox,NPR1 antag,FLuc inh,GPT2 inhibitor
CC(C)CCN1CCC(N2CCN(C(=O)Cc3ccccc3F)CC2)C1=O (centres undefined),n,n,n,n,n
CC[C@H]1CN2CC[C@H]1C[C@@H]2CNC(=O)Nc1cccc(SC)c1,n,n,n,n,n
Cc1ncc2c(n1)C[C@@H]1CC[C@H]2N1S(=O)(=O)c1ccccc1C,n,n,n,n,n
COc1cc2c(cc1-c1ccc(O)c(F)c1)NC(=O)C21CCN(C(C)=O)CC1,n,28µM,n,n,n
COc1ccc(NC(=O)NC[C@H]2C[C@@H]3CCN2C[C@@H]3c2cc(-c3ccccc3Br)nc(C)n2)cc1,79µM,u,n,n,n
COCC(=O)N1[C@H]2CC[C@@H]1c1cnc(-c3ccc(F)cc3)nc1C2,u,n,n,n,n
COc1cc2c(cc1OCc1ccccc1)N(C(=O)C(C)C)CC21CCN(C)CC1,u,89µM,n,n,n
Cn1cc(C(=O)N2[C@H]3CC[C@@H]2c2cnc(-c4ccc(F)cc4)nc2C3)cn1,u,n,n,n,n
CSc1nccc(N2CCC3(CCCN(CC4CC4)C3)C2)n1 (centres undefined),n,n,n,n,n
Cc1ccc(C(=O)NC[C@H]2C[C@@H]3CCN2C[C@@H]3c2cc(-c3ccc(F)cc3)nn2C)cc1,25µM,25µM,n,n,n
CNC(C)c1cccnc1 (centres undefined),n,n,x,x,u
CCCCCC(=O)N1C[C@H](C(=O)OCC)[C@H]2c3ccccc3N(CCO)C(=O)[C@]21C,u,u,x,x,n
C/C=C(\C)C(=O)OC1C2C3(C)CCC(OC4CC(OC)C(OC5OC(C)C(O)C(OC)C5O)C(C)O4)CC3CCC23OC32CCC(C(C)=O)C2(C)C1OC(=O)/C(C)=C/C (centres undefined),x,x,x,x,n
C[C@@H](CN1CCC2(CC1)C(=O)NCN2c1cccc(F)c1)NC(=O)c1ccc(Br)cc1,x,x,x,x,n
CC(C)CN(Cc1cccnc1)C1CN(C(=O)COc2ccc(F)cc2)C1,u,32µM,n,n,n
Cc1cnc(CCN)n1CC1CC1,n,n,n,n,n
CCNC(=O)NC[C@H]1C[C@@H]2CCN1C[C@@H]2c1cc(-c2ccc(N(C)C)cc2)nc(C)n1,100µM,100µM,n,n,n
C#C[C@H]1CN2CC[C@H]1C[C@@H]2COC(=O)Nc1ccc(Br)cc1,u,u,n,n,u
Cc1nc(-c2ccco2)cc([C@H]2CN3CC[C@H]2C[C@@H]3CNC(=O)Nc2ccccc2)n1,89µM,u,n,n,n
COc1cc2c(cc1OCc1ccccc1)N(C(=O)c1ccc3[nH]ccc3c1)CC21CCN(C)CC1,35µM,22µM,n,n,n
C/C=C(\C)C(=O)OC1CC2C(CC=C3CC(OC4CC(OC)C(OC5CC(OC)C(OC6CC(OC)C(OC7CC(OC)C(O)C(C)O7)C(C)O6)C(C)O5)C(C)O4)CCC32C)C2(O)CCC(C(C)=O)C12C (centres undefined),x,x,x,x,n
Cc1ccc([C@@H]2CN(C(=O)c3snnc3C)[C@@H]3C4CCN(CC4)[C@@H]32)cc1,n,n,n,n,n
COc1cc2c(cc1OCC1CC1)NC(=O)C21CCN(c2cc(NC3CC3)ncn2)CC1,89µM,25µM,n,n,n
c1cc(CN2C[C@H](c3ccc4c(c3)OCO4)[C@@H]3[C@H]2C2CCN3CC2)ccn1,n,n,n,n,n
CN1CCN(C(=O)Cc2c[nH]c3ncc(-c4cccc(O)c4)cc23)CC1,n,89µM,n,u,n
SMILES,HEK cytotox,3T3 cytotox,NPR1 antag,FLuc inh,GPT2 inhibitor
Cc1nc(-c2ccccc2)cc([C@H]2CN3CC[C@H]2C[C@@H]3CN(Cc2ccco2)Cc2ccco2)n1,u,22µM,n,n,n
COc1cc2c(cc1OCc1ccncc1)NC(=O)C21CCN(Cc2ccccc2)CC1,100µM,79µM,n,n,n
CC(C)S(=O)(=O)N1CC[C@@H]2COCCN(C)[C@@H]2C1,n,n,n,n,n
O=C(NC[C@H]1C[C@@H]2CCN1C[C@@H]2CN1CCN(c2ccc(F)cc2)CC1)c1ccco1,n,n,n,n,n
C#C[C@H]1CN2CC[C@H]1C[C@@H]2COC(=O)Nc1ccc(OC(F)(F)F)cc1,u,40µM,u,n,n
COc1cc2c(cc1OCc1ccccc1)N([S+](=O)([O-])c1cccc(C)c1)CC21CCN(C)CC1,28µM,22µM,n,n,n
OC[C@@H]1[C@H]2CN(C3CCCCCC3)CCN2C[C@H]1c1ccccc1,n,u,x,x,x
Cn1ccnc1CN1CCN2C(=O)N(c3ccccn3)C[C@H]2C1,n,n,n,n,n
O=C1NCc2ccccc2CC12CCCN(Cc1ccccn1)C2 (centres undefined),n,n,x,x,n
COc1cc2c(cc1Oc1ccccc1)NC(=O)C21CCN(c2nccs2)CC1,u,n,n,n,n
CC[C@H]1CN2CC[C@H]1C[C@@H]2CNC(=S)Nc1ccc(N(C)C)cc1,u,n,n,n,8.9µM
COc1cc2c(cc1OCc1ccccc1)NC(=O)C21CCN(C(=O)c2cccnc2)CC1,50µM,u,u,n,n
COc1cc2c(cc1OCc1ccccc1)N(C(=O)c1cccc(N(C)C)c1)CC21CCN(C)CC1,u,11µM,n,n,n
COc1cc2c(cc1CCc1ccccc1)N(C(=O)c1ccn(C)n1)CC21CCN(C(C)=O)CC1,u,u,n,n,n
COc1ccc(-c2cc3c(cn2)CN(C)CCN3)cc1OC,n,u,n,u,n
Cn1nc(-c2ccc(F)cc2)cc1[C@H]1CN2CC[C@H]1C[C@@H]2CNC(=O)c1cccs1,45µM,56µM,n,n,u
COc1cc2c(cc1Oc1ccccc1)NC(=O)C21CCN(Cc2ccccn2)CC1,56µM,u,n,n,u
C=CCNC(=O)NC[C@H]1C[C@@H]2CCN1C[C@@H]2c1cc(-c2ccco2)nc(C)n1,n,n,n,n,n
Cc1nc(-c2ccco2)cc([C@H]2CN3CC[C@H]2C[C@@H]3CNC(=O)NC2CCCCC2)n1,u,100µM,n,n,n
CCNC(=O)NC[C@H]1C[C@@H]2CCN1C[C@@H]2c1cc(-c2ccc(F)cc2)nn1C,n,n,n,n,n
Cn1cc(CN2CCOC[C@H](O)C2)c2ccccc21,63µM,89µM,n,n,n
Cc1nc(-c2ccccc2Br)cc([C@H]2CN3CC[C@H]2C[C@@H]3CNC(=O)c2ccc(C(C)(C)C)cc2)n1,10µM,25µM,n,n,n
COc1ccc(NC(=O)N2[C@H]3CC[C@@H]2c2cnc(-c4ccccc4)nc2C3)cc1OC,u,n,n,n,u

# Screens from PubChem.
